# In PubChem BioAssay (EPA / NIEHS):
# Results filed as inconclusive are left out. The source holds several records for some structures; these can differ, active in one and inactive in another. Active and inactive are the calls of the source. Rule for the calls: active = hit-call score of the fitted dose curve at least 0.9, where 1 is the maximum; inconclusive = response in the unintended direction; inactive = score below 0.9.
# Tests used:
# [1] = target: bovine Estrogen Receptor (ER), ESR1 (gene 407238) (UniProt P49884); test: NVS_NR_bER: NovaScreen (NVS) Nuclear Receptor Binding Assay for bovine Estrogen Receptor (ER) (AID 2283345);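 note: actives lower the bound radioligand count which means they displace the ER ligand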
# Sequence of bovine Estrogen Receptor (ER), ESR1 (gene 407238) (P49884 whole entry, looked up): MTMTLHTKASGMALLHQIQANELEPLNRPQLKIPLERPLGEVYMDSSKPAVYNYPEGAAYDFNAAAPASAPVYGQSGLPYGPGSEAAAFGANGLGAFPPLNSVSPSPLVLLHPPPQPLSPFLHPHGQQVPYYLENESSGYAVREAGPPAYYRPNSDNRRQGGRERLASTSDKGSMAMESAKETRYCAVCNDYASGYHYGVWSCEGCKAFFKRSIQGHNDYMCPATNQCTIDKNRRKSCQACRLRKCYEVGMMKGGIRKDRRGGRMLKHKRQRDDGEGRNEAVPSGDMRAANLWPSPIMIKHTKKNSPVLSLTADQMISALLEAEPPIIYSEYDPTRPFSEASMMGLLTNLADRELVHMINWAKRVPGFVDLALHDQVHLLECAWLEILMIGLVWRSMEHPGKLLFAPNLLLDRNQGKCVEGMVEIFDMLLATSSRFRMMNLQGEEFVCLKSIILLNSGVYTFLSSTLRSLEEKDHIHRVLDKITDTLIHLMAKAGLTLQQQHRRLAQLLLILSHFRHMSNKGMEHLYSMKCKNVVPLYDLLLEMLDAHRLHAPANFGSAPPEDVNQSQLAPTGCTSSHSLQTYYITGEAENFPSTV
# In short: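 Displacement of a radioligand from estrogen receptor in bovine uterine membrane preparations; scintillation signal taken at 18 hours, DMSO as baseline. Single-concentration duplicates (25 uM) preceded concentration-response follow-up of actives.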
# [2] = target: Estrogen receptor (Homo sapiens) (UniProt P03372); test: OT_ER_ERaERa_0480: Odyssey Thera (OT) 8-hour HEK293T Protein-Complementation Assay for Estrogen Receptor-alpha/-alpha Homodimer (AID 2283351);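 note: rise in fluorescence from reassembled reporter fragments on ERα LBD homodimer in nucleus or whole cell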
# Sequence of Estrogen receptor (Homo sapiens) (P03372 whole entry, looked up, the tested form may be a part): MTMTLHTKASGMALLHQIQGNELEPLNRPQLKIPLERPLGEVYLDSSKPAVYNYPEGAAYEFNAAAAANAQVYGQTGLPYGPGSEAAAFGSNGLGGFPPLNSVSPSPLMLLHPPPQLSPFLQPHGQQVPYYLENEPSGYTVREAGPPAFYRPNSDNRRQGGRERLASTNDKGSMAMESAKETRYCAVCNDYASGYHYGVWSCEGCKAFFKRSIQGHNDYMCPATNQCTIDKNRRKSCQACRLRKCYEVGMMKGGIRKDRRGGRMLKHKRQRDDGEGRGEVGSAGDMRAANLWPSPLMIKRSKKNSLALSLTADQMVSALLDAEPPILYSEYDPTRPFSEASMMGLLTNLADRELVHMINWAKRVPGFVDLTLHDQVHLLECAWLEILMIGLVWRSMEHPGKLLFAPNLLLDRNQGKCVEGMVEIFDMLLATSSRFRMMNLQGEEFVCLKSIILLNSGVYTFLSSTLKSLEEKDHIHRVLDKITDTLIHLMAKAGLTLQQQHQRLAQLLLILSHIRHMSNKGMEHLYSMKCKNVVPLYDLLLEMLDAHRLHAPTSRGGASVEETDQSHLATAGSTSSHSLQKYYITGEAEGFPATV
# In short: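 The readout is complementation of fragments fused to the human ER alpha ligand-binding domain (aa 310-547), stably expressed in HEK293T cells. After 8 h of exposure, the increase in nuclear/cytoplasmic fluorescence was measured by laser scanning cytometry and fitted relative to DMSO.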
# [3] = target: Estrogen receptor (Homo sapiens) + Estrogen receptor beta (Homo sapiens) (UniProt P03372+Q92731); test: OT_ER_ERaERb_0480: Odyssey Thera (OT) 8-hour HEK293T Protein-Complementation Assay for Estrogen Receptor-alpha/-beta Heterodimer (AID 2283352)
# Sequence of Estrogen receptor (Homo sapiens) + Estrogen receptor beta (Homo sapiens) (P03372 whole entry, looked up): as the sequence (P03372 whole entry, looked up, the tested form may be a part) above
# Sequence of Estrogen receptor (Homo sapiens) + Estrogen receptor beta (Homo sapiens) (Q92731 whole entry, looked up): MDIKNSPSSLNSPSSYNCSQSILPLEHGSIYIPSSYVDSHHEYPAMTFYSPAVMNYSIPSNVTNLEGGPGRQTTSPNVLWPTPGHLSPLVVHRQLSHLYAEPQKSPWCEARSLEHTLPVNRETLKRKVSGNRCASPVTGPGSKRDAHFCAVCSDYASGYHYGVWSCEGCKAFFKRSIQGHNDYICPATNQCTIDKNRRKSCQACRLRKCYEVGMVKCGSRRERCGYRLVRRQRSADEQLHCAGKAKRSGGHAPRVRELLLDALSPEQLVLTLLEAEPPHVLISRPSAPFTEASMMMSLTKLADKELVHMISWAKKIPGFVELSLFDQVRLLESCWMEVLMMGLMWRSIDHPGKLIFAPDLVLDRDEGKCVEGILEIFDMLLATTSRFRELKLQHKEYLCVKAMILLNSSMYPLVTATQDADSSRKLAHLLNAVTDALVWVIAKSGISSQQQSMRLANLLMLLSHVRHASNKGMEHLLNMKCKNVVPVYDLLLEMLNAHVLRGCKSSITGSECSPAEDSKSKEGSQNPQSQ
# In short: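 Compound added to HEK293T cells carrying split-reporter-tagged ER-alpha and ER-beta LBDs, incubated 8 hours, then imaged by laser scanning cytometer. Signal rise in nucleus, or nucleus and cytoplasm, over vehicle was fitted in the positive direction.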
# [4] = target: Estrogen receptor (Homo sapiens) (UniProt P03372); test: NVS_NR_hER: NovaScreen (NVS) Nuclear Receptor Binding Assay for human Estrogen Receptor (ER) (AID 2283348)
# In short: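 Cell-free radioligand binding with protein extracted from MCF7 cells; scintillation counting 18 hours after dosing. Loss of signal versus DMSO baseline read as displacement; primary single-concentration screen at 25 uM in duplicate, actives retested in concentration series.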
# [5] = tested on: guinea pig Histamine Receptor (H2), gene 100729734; test: NVS_GPCR_gH2: NovaScreen (NVS) G Protein-Coupled Receptor Assay for guinea pig Histamine Receptor (H2) (AID 2283342)
# In short: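 Radioligand displacement on guinea pig striatal membranes, 1 h after dosing, filter-based scintillation counting; loss of signal versus DMSO. Single-point screen at 25 uM in duplicate, then concentration-response up to 50 uM.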
# [6] = target: Bile acid receptor (Homo sapiens) (UniProt Q96RI1); test: NVS_NR_hFXR_Antagonist: NovaScreen (NVS) Nuclear Receptor Binding Assay for human Farnesoid X Receptor Antagonism (FXR) (AID 2283350)
# Sequence of Bile acid receptor (Homo sapiens) (Q96RI1 whole entry, looked up): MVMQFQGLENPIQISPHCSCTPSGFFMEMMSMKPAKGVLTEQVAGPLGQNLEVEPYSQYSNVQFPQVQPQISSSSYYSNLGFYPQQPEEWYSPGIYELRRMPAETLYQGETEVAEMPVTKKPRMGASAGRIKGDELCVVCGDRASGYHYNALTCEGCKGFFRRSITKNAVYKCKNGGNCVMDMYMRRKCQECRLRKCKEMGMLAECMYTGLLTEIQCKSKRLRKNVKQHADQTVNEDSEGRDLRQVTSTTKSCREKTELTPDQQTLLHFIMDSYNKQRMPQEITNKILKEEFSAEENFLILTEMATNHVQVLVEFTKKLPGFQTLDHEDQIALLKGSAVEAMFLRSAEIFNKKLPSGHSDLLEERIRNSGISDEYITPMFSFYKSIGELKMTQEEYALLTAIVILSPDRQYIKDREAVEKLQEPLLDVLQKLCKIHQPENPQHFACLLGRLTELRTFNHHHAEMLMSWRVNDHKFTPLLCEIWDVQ
# In short: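 Cell-free TR-FRET ligand-binding read-out on human FXR (NR1H4) in antagonist mode, measured 1 h after dosing. Primary screen in duplicate at 25 uM, actives retested in concentration series; signal loss scored versus DMSO.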
# NCBI gene 100848466 = test: NVS_NR_bPR: NovaScreen (NVS) Nuclear Receptor Binding Assay for bovine Progextron Receptor (PR) (AID 2283343);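 for AC50: actives lower bound radioligand signal below DMSO meaning displacement of the label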
# In short: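 Bovine uterine membrane preparation, cell-free; radioligand competitive displacement measured by scintillation counting 18 hours after dosing. Loss of signal versus DMSO baseline indicates binding; primary HTS single concentration 25 uM in duplicate, actives followed in concentration series.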
# [7] = target: chimpanzee Androgen Receptor (AR), AR (gene 747460) (UniProt O97775); test: NVS_NR_cAR: NovaScreen (NVS) Nuclear Receptor Binding Assay for chimpanzee Androgen Receptor (AR) (AID 2283346);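 note: radioligand displacement from AR measured by scintillation counting in a cell-free assay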
# Sequence of chimpanzee Androgen Receptor (AR), AR (gene 747460) (O97775 whole entry, looked up): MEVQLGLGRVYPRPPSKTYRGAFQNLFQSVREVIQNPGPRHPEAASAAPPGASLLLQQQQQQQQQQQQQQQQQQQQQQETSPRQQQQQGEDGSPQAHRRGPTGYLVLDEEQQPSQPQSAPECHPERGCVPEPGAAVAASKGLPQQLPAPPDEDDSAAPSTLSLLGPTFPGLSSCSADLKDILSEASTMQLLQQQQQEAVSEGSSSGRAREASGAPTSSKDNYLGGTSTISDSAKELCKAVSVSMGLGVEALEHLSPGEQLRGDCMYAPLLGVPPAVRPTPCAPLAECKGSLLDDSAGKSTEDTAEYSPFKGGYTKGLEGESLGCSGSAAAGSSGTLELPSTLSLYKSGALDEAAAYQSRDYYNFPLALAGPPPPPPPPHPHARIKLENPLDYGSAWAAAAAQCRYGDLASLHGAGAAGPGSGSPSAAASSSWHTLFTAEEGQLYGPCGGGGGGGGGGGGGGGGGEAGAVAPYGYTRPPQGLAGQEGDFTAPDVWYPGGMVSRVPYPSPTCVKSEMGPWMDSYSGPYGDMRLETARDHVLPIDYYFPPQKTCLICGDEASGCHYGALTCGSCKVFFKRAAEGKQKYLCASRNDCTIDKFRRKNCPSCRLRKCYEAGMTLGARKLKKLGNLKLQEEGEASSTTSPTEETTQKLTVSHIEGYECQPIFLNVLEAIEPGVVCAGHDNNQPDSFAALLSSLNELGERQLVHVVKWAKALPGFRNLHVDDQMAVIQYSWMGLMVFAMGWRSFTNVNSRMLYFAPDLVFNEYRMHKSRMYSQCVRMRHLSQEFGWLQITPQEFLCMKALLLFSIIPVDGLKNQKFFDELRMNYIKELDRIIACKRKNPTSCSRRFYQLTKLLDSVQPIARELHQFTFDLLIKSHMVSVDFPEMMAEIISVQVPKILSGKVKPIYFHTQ
# In short: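 Cell-free radioligand displacement using receptor protein extracted from Sf9/Sf21 cells; bound radioligand measured by scintillation counting 72 hours after chemical dosing. Loss of signal versus DMSO baseline indicates binding; primary screen single-concentration in duplicate at 25 uM, actives followed in concentration series.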
# [8] = target: rat Glycine Receptor, Strychnine-sensitive (GlyRStrySens), Glra1 (gene 25674) (UniProt P07727); test: NVS_LGIC_rGlyRStrySens: NovaScreen (NVS) Ligand-Gated Ion Channel Assay for rat Glycine Receptor, Strychnine-sensitive (GlyRStrySens) (AID 2283341)
# Sequence of rat Glycine Receptor, Strychnine-sensitive (GlyRStrySens), Glra1 (gene 25674) (P07727 whole entry, looked up): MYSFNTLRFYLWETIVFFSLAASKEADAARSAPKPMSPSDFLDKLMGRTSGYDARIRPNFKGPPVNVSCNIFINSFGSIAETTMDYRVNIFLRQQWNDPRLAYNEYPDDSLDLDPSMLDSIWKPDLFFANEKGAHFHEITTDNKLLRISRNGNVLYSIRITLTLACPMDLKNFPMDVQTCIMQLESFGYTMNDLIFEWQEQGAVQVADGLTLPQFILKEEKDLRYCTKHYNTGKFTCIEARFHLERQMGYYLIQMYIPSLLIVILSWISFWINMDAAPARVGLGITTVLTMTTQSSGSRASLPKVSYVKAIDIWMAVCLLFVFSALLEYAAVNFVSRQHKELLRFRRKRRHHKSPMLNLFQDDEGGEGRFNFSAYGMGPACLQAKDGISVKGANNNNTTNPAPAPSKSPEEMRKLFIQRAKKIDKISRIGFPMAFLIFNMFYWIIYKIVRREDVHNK
# In short: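 Radioligand displacement on rat spinal cord membranes, 1 hr, filter scintillation read-out. Single-concentration duplicate screen at 25 uM; chemicals meeting threshold (e.g., 30% inhibition) rerun in concentration-response up to 50 uM. Loss of binding fitted versus DMSO.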
# [9] = target: human Constitutive Androstane Receptor (CAR), NR1I3 (gene 9970) (UniProt Q14994); test: NVS_NR_hCAR_Antagonist: NovaScreen (NVS) Nuclear Receptor Binding Assay for human Constitutive Androstane Receptor Antagonism (CAR) (AID 2283344)
# Sequence of human Constitutive Androstane Receptor (CAR), NR1I3 (gene 9970) (Q14994 whole entry, looked up): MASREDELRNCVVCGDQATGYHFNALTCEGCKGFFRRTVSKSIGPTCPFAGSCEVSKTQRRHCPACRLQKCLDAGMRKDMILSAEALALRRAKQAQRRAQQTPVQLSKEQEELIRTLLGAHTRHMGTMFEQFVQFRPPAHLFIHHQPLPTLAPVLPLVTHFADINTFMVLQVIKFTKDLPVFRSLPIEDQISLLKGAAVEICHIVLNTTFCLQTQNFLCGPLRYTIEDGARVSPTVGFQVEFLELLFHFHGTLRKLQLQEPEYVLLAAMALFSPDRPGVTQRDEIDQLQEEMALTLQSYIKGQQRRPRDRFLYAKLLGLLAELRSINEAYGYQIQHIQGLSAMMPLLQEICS
# In short: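 Cell-free TR-FRET binding read 1 h after dosing, antagonist mode; loss of signal versus DMSO baseline. Primary screen in duplicate at a single 25 uM; actives retested in concentration series.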
compound,measurement,setting,value
O=[Si]=O,outcome,[1],inactive
same,outcome,[2],inactive
same,outcome,[3],inactive
CCC(C)N(C)C(=O)c1cc2ccccc2c(-c2ccccc2Cl)n1 (stereo not drawn),outcome,[1],inactive
same,outcome,[4],inactive
same,outcome,[2],inactive
same,outcome,[3],inactive
CN(C)C(=O)NC1(c2ccccc2)CCN(CC[C@@]2(c3ccc(F)c(F)c3)CN(C(=O)c3ccccc3)CCO2)CC1,AC50,[5],0.276 µM (active)
same,outcome,[6],inactive
CC(=O)[C@@]1(O)CC[C@H]2[C@@H]3CCC4=CC(=O)CC[C@]4(C)[C@H]3CC[C@@]21C,AC50,NCBI gene 100848466,0.467 µM (active)
same,AC50,[1],15.4 µM (active)
same,outcome,[1],inactive
same,AC50,[7],0.49 µM (active)
same,outcome,[7],inactive
Cn1cnc2c1c(=O)[nH]c(=O)n2C,outcome,[5],inactive
CC(C)NCC(O)c1ccc(O)c(O)c1 (stereo not drawn),outcome,[5],inactive
CCCCCCCCCCCCCCOS(=O)(=O)O,AC50,NCBI gene 100848466,25 µM (active)
same,outcome,[2],inactive
CN(C)CCCN1c2ccccc2Sc2ccc(Cl)cc21,AC50,[5],1.42 µM (active)
same,outcome,[6],inactive
CCN(CC)CCOc1ccc(C(=C(Cl)c2ccccc2)c2ccccc2)cc1,outcome,[8],inactive
same,AC50,[5],1.82 µM (active)
same,AC50,NCBI gene 100848466,11.6 µM (active)
same,AC50,[9],34 µM (active)
same,AC50,[7],4.82 µM (active)
same,AC50,[6],13.5 µM (active)
O=Cc1ccccc1C=O,outcome,[1],inactive
same,AC50,[7],25 µM (active)
same,outcome,[4],inactive
same,outcome,[2],inactive
O=C1OC(c2ccc(O)cc2)(c2ccc(O)cc2)c2ccccc21,outcome,NCBI gene 100848466,inactive
CCCCC(CC)COC(=O)CCCCCCCC(=O)OCC(CC)CCCC (stereo not drawn),outcome,[1],inactive
CS(=O)(=O)c1ccc([C@@H](C[C@H]2CCC(=O)C2)C(=O)Nc2cnccn2)cc1Cl,AC50,[5],0.0043 µM (active)
same,outcome,[2],inactive
same,outcome,[3],inactive
O=C1NC(=O)C(c2ccccc2)(c2ccccc2)N1,outcome,[9],inactive
CC1=C(C)S(=O)(=O)CCS1(=O)=O,outcome,[2],inactive
Cc1ccc(C(C)(C)C)c(O)c1,outcome,[4],inactive
same,outcome,[2],inactive
same,outcome,[3],inactive
COc1ccc(C(=O)Nc2nc3ccccc3c(NCc3ccccc3)c2C#N)cc1,outcome,[2],inactive
same,outcome,[3],inactive
NC(=Nc1ccccc1)Nc1ccccc1,outcome,[2],inactive
same,outcome,[3],inactive
c1ccc2occc2c1,outcome,[2],inactive
CCCCC(CC)COP(=O)(OCC(CC)CCCC)OCC(CC)CCCC (stereo not drawn),AC50,[7],18.1 µM (active)
Oc1ccc(O)cc1,outcome,[2],inactive
same,outcome,[3],inactive
Nc1nc(=S)c2[nH]cnc2[nH]1,outcome,[4],inactive
same,outcome,[2],inactive
same,outcome,[3],inactive
CC(C)c1cccc(C(C)C)c1,outcome,[2],inactive
O=C1CCCCC1,outcome,[2],inactive
same,outcome,[3],inactive
CC(=O)CC(c1ccccc1)c1c(O)c2ccccc2oc1=O (stereo not drawn),outcome,[7],inactive
NC1CCCCC1,outcome,[2],inactive
same,outcome,[3],inactive
CN(C)CCCN(C)CCCN(C)C,outcome,[2],inactive
O=C(O)c1[nH]n(-c2ccc(S(=O)(=O)O)cc2)c(=O)c1N=Nc1ccc(S(=O)(=O)O)cc1,outcome,[2],inactive
OCC(CO)n1cnc(-c2ccc(F)cc2)c1-c1ccnc(Oc2ccccc2)n1,outcome,[2],inactive
same,outcome,[3],inactive
CC1(C)C(=O)NC(=O)N1CO,outcome,[2],inactive
same,outcome,[3],inactive
CCc1cc(C2=C(C(=O)O)N(c3ccccc3C(F)(F)F)S(=O)(=O)c3ccccc32)cc2c1OCO2,AC50,[7],25 µM (active)
COC(=O)[C@H]1[C@H]2C[C@@H]3c4[nH]c5cc(OC)ccc5c4CCN3C[C@H]2C[C@@H](OC(=O)c2cc(OC)c(OC)c(OC)c2)[C@@H]1OC,AC50,[7],19.2 µM (active)
CCCCCCC(CCCCCCCCCCC(=O)OCC(COC(C)=O)OC(C)=O)OC(C)=O (stereo not drawn),outcome,[2],inactive
O=C(O)CC(O)(CC(=O)O)C(=O)O,outcome,[2],inactive
same,outcome,[3],inactive
O=C(NS(=O)(=O)/C=C/c1cccs1)c1ccc(F)cc1Br,outcome,[2],inactive
COC(=O)CCC(=O)OC,outcome,[2],inactive
CCCCCCCCCCCCCCCCO,outcome,[2],inactive
S=c1[nH]c2ccccc2s1,outcome,[7],inactive
CCCCCCCC(=O)OC,outcome,[2],inactive
CC(C)OC(=O)C(C)(C)Oc1ccc(C(=O)c2ccc(Cl)cc2)cc1,outcome,[4],inactive
same,outcome,[6],inactive
same,outcome,[2],inactive
same,outcome,[3],inactive
O=C(O)CN(CC(=O)O)CC(=O)O,outcome,[2],inactive
